From the supplement of paper PMC6555819

tested on: FXR:RXRa (NR concentration 270 nM, RXRa partner concentration 90 nM); assay: PBM binding z-score (relative to random genomic background probes); higher = stronger binding; sequences stand for … in GC…GCGATTGACAGCGTAGAATGAAGG
How it was run: (§1)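 Random background probes are the reference for binding z-scores. These scores derive from regression-normalized fluorescence on custom Agilent 4×180K protein-binding microarrays incubated 1 h with ligand-free nuclear receptor dimers. Binding was detected with antibodies against each partner (one per run).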

Sequence | PBM binding z-score
TTACTAAGGTGAAGGTCGTTGATCCCTCTGTAGA | 3.06
AGATGTAGGTTAAGGGTCATTCAGGTTGGTTCGC | 5
CCGACTGGGCCATCAGGTCATTGATATCAACGTT | 1.52
CAAACTAGGACACGAAAGGTCAAAGTCGAATGAC | 5.33
CCTAGCAGGCCAGGGTAACTCAAGCATTTCGCTT | -0.463
TCTAGTTGGTCAAAGCTCACACACTCGAAATGCG | 0.576
TCTTGTAGATCAACAGGAGGTTAAGACAGATCGA | 0.088
TCTAGTTGCTCAAAGGTCACACACTCGAAATGCG | 5.09
TCTGCTAGGTCAACGATGGACAGCTAATCTGCTA | 3.08
GCTGCTAGGTCAGGTTTGTCAGCTAACGGGTACG | 0.8
CCTGCTGGGTCAATGGTCAGCTAAAGCAGCTCGC | 2.08
GCAGACAAGTGAAACGCAGGTAACTCAGGGTGGC | -0.375
TCGAGTAGGTTACCAATGGGGCGTTCAGCTTTCT | -0.0945
CCTCGGAGGCCAACAGGAGGTCAGAGCTGCCAGA | 1.54
GTACCAAAGTGAATAGGTCGTTGATGAGTAGGCG | -0.437
GCTCGGAGGACAAGGTCAGAGTTTTGTCCGTAGA | 1.98
TAGCCTAGGCCAGATCGGGCCAGTATACGCTATA | -0.616
GCGACTGGGGCAAAGCAGGTTACCTTAAGGTTGG | 0.232
GCATATAGGTAATACAAGGTGAAAGTGCGATTGT | 1.29
CCTACTGGGCCACGAAAGGTCATTGAATCAGTGA | 3.69

Sequence | PBM binding z-score
TCGAGTAGGATACCAATGGGGCATTCAGCTTTCT | -0.594
TCTGCTAGGTCAACGATGGTCAGCTAATCTGCTA | 3.45
CACCCTAGGTCAGGGCCAGTATAGGAGGAACGTT | 1.9
CGAACTAGATCAAGGACAGTGAATCTCCGCACGC | -0.0387
ATACCAAGGTGATCGTGACGTCGTTGATACTAAC | 0.364
CCGACTGGAGCAAGGTTACCATAACGCACAGCCA | -0.0203
CCTACTGGGACAAAGGTCATTGATTCCAATGCTC | 5.11
CCATACAGGTGAGAAGGTAACTCAGCCTCGATTA | 0.317
ATACCAAGGTGATCGTGAGGTCGTTGATACTAAC | 1.86
TTCCCAAGGTGAAAGGTCGTTGATGCACGCCTTG | 3.69
TAGCCTCGGTCATGGGCCAGTATACCACGCGAAC | 0.333
CCTTACGGGTCACTCCAGGTTATCGCATCGGAGT | 4.86
TCTAGCAGGCCAGAGGGTCACTAAAGAGGTACGG | 0.744
TCTTGTAGATCAAGCAGGTTAAGAAGGCCTGAGT | 0.0541
GTACCAATGTGAATAGGTCGTTGATGAGTAGGCG | -0.0565
ACAGCCAGGTGATGAAGGTAACTCAGGCTATCAT | -0.381
CGAACGAGGGCACGAGTTGATAGCAAATGCCGAT | 0.992
TCGAGTAGGTTATGGGCATTCAGAATGGCGTCGA | -0.455
TCTGCTAGGTCAACGACGGTCAGCTAATCTGCTA | 3.49
TGGATGAGGTTATAAGATCAGGGAACGTTGCAAA | 1.51

tested on: LXRa:RXRa (NR concentration 270 nM, RXRa partner concentration 90 nM); assay: as above
How it was run: as §1

Sequence | PBM binding z-score
TTACTAAGGTGAAGGTCGTTGATCCCTCTGTAGA | 2.12
AGATGTAGGTTAAGGGTCATTCAGGTTGGTTCGC | 5.02
CCGACTGGGCCATCAGGTCATTGATATCAACGTT | 1.05
CAAACTAGGACACGAAAGGTCAAAGTCGAATGAC | 5.73
CCTAGCAGGCCAGGGTAACTCAAGCATTTCGCTT | -0.678
TCTAGTTGGTCAAAGCTCACACACTCGAAATGCG | 0.551
TCTTGTAGATCAACAGGAGGTTAAGACAGATCGA | 1.15
TCTAGTTGCTCAAAGGTCACACACTCGAAATGCG | 5.26
TCTGCTAGGTCAACGATGGACAGCTAATCTGCTA | 2.24
GCTGCTAGGTCAGGTTTGTCAGCTAACGGGTACG | 0.465
CCTGCTGGGTCAATGGTCAGCTAAAGCAGCTCGC | 1.41
GCAGACAAGTGAAACGCAGGTAACTCAGGGTGGC | -0.79
TCGAGTAGGTTACCAATGGGGCGTTCAGCTTTCT | 0.41
CCTCGGAGGCCAACAGGAGGTCAGAGCTGCCAGA | 2.49
GTACCAAAGTGAATAGGTCGTTGATGAGTAGGCG | -0.179
GCTCGGAGGACAAGGTCAGAGTTTTGTCCGTAGA | 1.71
TAGCCTAGGCCAGATCGGGCCAGTATACGCTATA | -1.17
GCGACTGGGGCAAAGCAGGTTACCTTAAGGTTGG | 0.16
GCATATAGGTAATACAAGGTGAAAGTGCGATTGT | 2.52
CCTACTGGGCCACGAAAGGTCATTGAATCAGTGA | 5.1

Sequence | PBM binding z-score
TCGAGTAGGATACCAATGGGGCATTCAGCTTTCT | -0.525
TCTGCTAGGTCAACGATGGTCAGCTAATCTGCTA | 2.96
CACCCTAGGTCAGGGCCAGTATAGGAGGAACGTT | 2.6
CGAACTAGATCAAGGACAGTGAATCTCCGCACGC | -0.559
ATACCAAGGTGATCGTGACGTCGTTGATACTAAC | 0.342
CCGACTGGAGCAAGGTTACCATAACGCACAGCCA | 0.559
CCTACTGGGACAAAGGTCATTGATTCCAATGCTC | 5.21
CCATACAGGTGAGAAGGTAACTCAGCCTCGATTA | 0.251
ATACCAAGGTGATCGTGAGGTCGTTGATACTAAC | 1.35
TTCCCAAGGTGAAAGGTCGTTGATGCACGCCTTG | 3.79
TAGCCTCGGTCATGGGCCAGTATACCACGCGAAC | 0.687
CCTTACGGGTCACTCCAGGTTATCGCATCGGAGT | 7.44
TCTAGCAGGCCAGAGGGTCACTAAAGAGGTACGG | 0.827
TCTTGTAGATCAAGCAGGTTAAGAAGGCCTGAGT | 0.0936
GTACCAATGTGAATAGGTCGTTGATGAGTAGGCG | -0.171
ACAGCCAGGTGATGAAGGTAACTCAGGCTATCAT | -0.496
CGAACGAGGGCACGAGTTGATAGCAAATGCCGAT | 0.567
TCGAGTAGGTTATGGGCATTCAGAATGGCGTCGA | 0.186
TCTGCTAGGTCAACGACGGTCAGCTAATCTGCTA | 4.34
TGGATGAGGTTATAAGATCAGGGAACGTTGCAAA | 1.26
